Sampled rows, rich in hits. Any-hit rate of the full collection: about 19%.
HT1080-NT tox – qHTS for induction of synthetic lethality in tumor cells producing 2HG: qHTS for the HT-1080-NT fibrosarcoma cell line; AID 686970, 2013; HT-1080-NT fibrosarcoma viability, CellTiter-Glo ATP luminescence, 48 h; Potency, µM (highest dose often 46.1 µM), usual class: cytotoxic; 360,000 tested, 1.6% active;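 note: NT is the 2HG producing partner of a matched IDH1 knockdown line; nearly all actives have a fitted effect of over 55% in size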
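750 cells/well, RPMI + 5% FBS; 2 h settle, compound pin-transfer, 48 h at 37 degrees C. CellTiter-Glo 10 min RT, luminescence. Normalized to DMSO and media-only wells.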
IL-1B inflam inh – qHTS for Inhibitors of Inflammasome Signaling: IL-1-beta AlphaLISA Primary Screen; THP-1 LPS/ATP IL-1B secretion, AlphaLISA, 16 h; hits give low values; AID 743279, 2014; activity change, % at 57.5 µM; 360,000 tested, 4.7% active; in the data active = activity change below about -50%; inconclusive = mostly about -30% to -49%
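THP-1 cells pretreated 1 hr with compounds (up to 57.5 uM final), then stimulated with LPS (250 ng/mL final) plus ATP (1.25 mM final); secreted IL-1B measured by AlphaLISA after 16 hr, decreased signal indicating inhibition.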
HT1080 IDH1KD tx – qHTS for induction of synthetic lethality in tumor cells producing 2HG: qHTS for the HT-1080-IDH1KD cell line; HT-1080 IDH1 knockdown viability, ATP luminescence, 48 h; Potency, µM (titrated, usually from 46.1 µM), actives largely listed as cytotoxic; 360,000 tested, 2% active; AID 686971, 2013
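% activity derives from luminescence (CellTiter-Glo), normalised to DMSO and no-cell wells. HT-1080-IDH1KD cells, 750/well, had 48 h compound exposure at 37 °C.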
DT40 TDP1 no CPT – qHTS for Inhibitors of human tyrosyl-DNA phosphodiesterase 1 (TDP1): qHTS in cells in absence of CPT. DT40 Tdp1-/- hTDP1 cells, no CPT, ATP luminescence, 48 h. Potency, µM (top dose mostly 46.2 µM), usual class: inhibitors. 420,000 tested, 15% active. AID 686978, 2013; note: nearly all actives have a fitted effect of over 55% in size
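Cells were dispensed at 400 per well, compounds added by pin tool, plates incubated ≥48 hr at 37 °C, then CellTiter-Glo added for 30 min at room temperature before luminescence reading. Line: DT40 Tdp1-/- complemented with hTDP1; camptothecin omitted.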
DT40 TDP1 CPT – qHTS for Inhibitors of human tyrosyl-DNA phosphodiesterase 1 (TDP1): qHTS in cells in presence of CPT; chicken DT40 Tdp1-/-;hTDP1 cells + 20 nM CPT, ATP luminescence, 48 h; Potency, µM (highest dose often 46.2 µM), actives largely listed as inhibitors; 420,000 tested, 12% active; note: nearly all actives have a fitted effect of over 55% in size
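Chicken DT40 Tdp1-/- cells complemented with human TDP1, 400 cells/well, exposed to compounds plus 20 nM camptothecin for at least 48 h at 37 C; viability read as ATP content by CellTiter-Glo luminescence.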
A number is an active result. Unless noted, calls come from the whole dose curve; as a rule, active = well fitted curve in the direction sought with a large enough effect; inconclusive = small, poorly fitted or top-dose-only effect, or another doubt; inactive = no such curve, though single readings can be large; an effect the other way counts as inactive or inconclusive.

`CC(C)c1cc(=O)oc2c3c4c(cc12)CCCN4CCC3` gave HT1080-NT tox inactive, IL-1B inflam inh inactive, HT1080 IDH1KD tx inactive, DT40 TDP1 no CPT inconclusive and DT40 TDP1 CPT 16µM.
For CCNC(=S)/N=C(/Nc1ccc(OC)cc1)Nc1nc(C)cc(C)n1 the results were HT1080-NT tox inactive, IL-1B inflam inh inactive, HT1080 IDH1KD tx inactive, DT40 TDP1 no CPT 21µM and DT40 TDP1 CPT 23µM.
CCOc1ccc(CCNC(=O)c2cnc3sc(N4CCC(C)CC4)nn3c2=O)cc1 was read as DT40 TDP1 no CPT inactive and DT40 TDP1 CPT inactive.
Screening COc1ccc(CCNC(=O)CSCc2ccc(F)cc2)cc1OC returned HT1080-NT tox inactive, IL-1B inflam inh inactive, HT1080 IDH1KD tx inactive, DT40 TDP1 no CPT inactive and DT40 TDP1 CPT inactive.
Screening CC(=O)c1c(C)[nH]c(C(=O)OCc2ccc(F)cc2Cl)c1C returned HT1080-NT tox inactive, IL-1B inflam inh inactive, HT1080 IDH1KD tx inactive, DT40 TDP1 no CPT 13µM and DT40 TDP1 CPT 14.6µM.
CCCCN=C(Nc1ccc(Cl)cc1)c1cccnc1 was read as HT1080-NT tox inactive, IL-1B inflam inh inactive, HT1080 IDH1KD tx inactive, DT40 TDP1 no CPT inactive and DT40 TDP1 CPT inactive.
Cc1cc(C)cc(N(CC(=O)Nc2ccc(-c3nc4ccc(C)cc4s3)cc2)S(C)(=O)=O)c1 was read as HT1080-NT tox inconclusive, IL-1B inflam inh inactive, HT1080 IDH1KD tx inconclusive, DT40 TDP1 no CPT 14.6µM and DT40 TDP1 CPT 23.1µM.
Screening Cc1cc(=O)n(CC(=O)N2CCN(c3ccccc3F)CC2)c2c1c(C)nn2C returned DT40 TDP1 no CPT 8.2µM and DT40 TDP1 CPT 16.4µM.
For Cc1ccc(S(=O)(=O)N2CCC(=O)N([C@H](COCc3ccc(Cl)cc3Cl)Cc3ccccc3)CC2)cc1 the results were HT1080-NT tox inactive, IL-1B inflam inh inactive, HT1080 IDH1KD tx inactive, DT40 TDP1 no CPT 23.1µM and DT40 TDP1 CPT inconclusive.
For Cc1ccc(OCC(=O)N2c3ccccc3CC2C)c([N+](=O)[O-])n1 (stereo not given) the results were HT1080-NT tox inactive, IL-1B inflam inh inactive, HT1080 IDH1KD tx inactive, DT40 TDP1 no CPT inactive and DT40 TDP1 CPT 16µM.
Screening Cc1ccc(S(=O)(=O)N2CCCCC2)cc1C(=O)N1CCCCCC1 returned HT1080-NT tox inactive, IL-1B inflam inh inactive, HT1080 IDH1KD tx inactive, DT40 TDP1 no CPT inactive and DT40 TDP1 CPT inactive.
Cc1ccc(O)c(-c2cc(C(=O)Nc3ccc(S(=O)(=O)Nc4nccc(C)n4)cc3)[nH]n2)c1 was read as HT1080-NT tox inconclusive, IL-1B inflam inh inactive, HT1080 IDH1KD tx inconclusive, DT40 TDP1 no CPT inactive and DT40 TDP1 CPT inactive.
Cc1cccc(C(=O)NNC(=S)NC(=O)c2ccccc2)c1 was read as HT1080-NT tox inconclusive, IL-1B inflam inh inconclusive, HT1080 IDH1KD tx inconclusive, DT40 TDP1 no CPT 21µM and DT40 TDP1 CPT 18µM.
COc1ccc(-c2nnc(SCc3ccccc3F)o2)cc1 was read as HT1080-NT tox inactive, IL-1B inflam inh inactive, HT1080 IDH1KD tx inactive, DT40 TDP1 no CPT inactive and DT40 TDP1 CPT inactive.
Screening COc1ccc(CN(C)S(=O)(=O)c2nnc(NC(=O)c3cccc(F)c3)s2)cc1OC returned HT1080-NT tox inactive, IL-1B inflam inh inactive, HT1080 IDH1KD tx inactive, DT40 TDP1 no CPT inactive and DT40 TDP1 CPT inconclusive.
For CCOC(=O)/C=C1\NC(=O)C(C)S1 (stereo not given) the results were HT1080-NT tox inactive, IL-1B inflam inh inactive, HT1080 IDH1KD tx inactive, DT40 TDP1 no CPT inactive and DT40 TDP1 CPT inactive.
`COc1ccc(CN(C(=O)Cc2coc3ccc(C)cc23)C2CCS(=O)(=O)C2)cc1` (stereo not given) gave DT40 TDP1 no CPT inconclusive and DT40 TDP1 CPT inactive.
Screening COc1ccc(C2=Nn3c(nnc3-c3ccccn3)SC2)cc1OC returned HT1080-NT tox inactive, IL-1B inflam inh inactive, HT1080 IDH1KD tx inactive, DT40 TDP1 no CPT inactive and DT40 TDP1 CPT inactive.
`O=C1NC[C@H](Cc2ccc(O)cc2)N(C[C@@H]2CCCN2C[C@H](Cc2ccc(O)cc2)N2C[C@H](Cc3ccccc3)N(CCc3ccccc3)C(=O)C2=O)C1=O` gave HT1080-NT tox inactive, IL-1B inflam inh inactive, HT1080 IDH1KD tx inactive, DT40 TDP1 no CPT inconclusive and DT40 TDP1 CPT inconclusive.
`CNc1cc(-c2ccc(OC)c(OC)c2)ncn1` gave HT1080-NT tox inactive, IL-1B inflam inh inactive, HT1080 IDH1KD tx inconclusive, DT40 TDP1 no CPT inactive and DT40 TDP1 CPT inconclusive.
For COc1ccc(N(C(C)C(=O)Nc2ccc(S(=O)(=O)N3CCOCC3)cc2)S(C)(=O)=O)cc1 (stereo not given) the results were HT1080-NT tox inactive, IL-1B inflam inh inactive, HT1080 IDH1KD tx inactive, DT40 TDP1 no CPT inconclusive and DT40 TDP1 CPT inactive.
`COC(=O)C(C)N1C(=O)S/C(=C/c2cc(C)n(-c3ccccn3)c2C)C1=O` (stereo not given) gave HT1080-NT tox inactive, IL-1B inflam inh inactive, HT1080 IDH1KD tx inactive, DT40 TDP1 no CPT 16.4µM and DT40 TDP1 CPT inconclusive.
`CC(=NNC(=S)Nc1ccccc1)c1ccccn1` gave HT1080-NT tox inconclusive, IL-1B inflam inh inconclusive, HT1080 IDH1KD tx inconclusive, DT40 TDP1 no CPT 0.12µM and DT40 TDP1 CPT 0.026µM.
COc1ccc(C(c2c(O)ccc3ccccc23)N2CCOCC2)c(OC)c1 (stereo not given) was read as HT1080-NT tox inactive, IL-1B inflam inh inactive, HT1080 IDH1KD tx inconclusive, DT40 TDP1 no CPT 29.1µM and DT40 TDP1 CPT inconclusive.
COc1cc(C(=O)NCC(c2ccco2)N2CCc3ccccc32)cc(OC)c1OC (stereo not given) was read as HT1080-NT tox inactive, IL-1B inflam inh inactive, HT1080 IDH1KD tx inactive, DT40 TDP1 no CPT 9.2µM and DT40 TDP1 CPT inconclusive.
Screening CCN1CCN(Cc2ccc(NC(=O)c3cc(NC(=O)c4ccno4)cc(OC)c3)cc2C(F)(F)F)CC1 returned HT1080-NT tox inactive, IL-1B inflam inh inconclusive, HT1080 IDH1KD tx inactive, DT40 TDP1 no CPT 23.1µM and DT40 TDP1 CPT inconclusive.
For COc1cc(/C=C(\C#N)c2nc3ccccc3n2C)cc(OC)c1OC the results were DT40 TDP1 no CPT 12µM and DT40 TDP1 CPT 29µM.
Cc1ccc(NS(=O)(=O)c2c(C)nc3sccn3c2=O)cc1 was read as HT1080-NT tox inactive, IL-1B inflam inh inactive, HT1080 IDH1KD tx inactive, DT40 TDP1 no CPT inactive and DT40 TDP1 CPT inconclusive.
